Several values for one entry are separate records, joined by “and”; a condition that tells them apart may be missing. Equal values may be shown once. Unmarked numbers belong to inactive results. The call rests on the fitted dose curve. Bounds are passed on as bounds.
Potency means the concentration at half of the fitted maximal effect.

Glucocorticoid receptor (Homo sapiens), sequence (P04150 whole entry, looked up): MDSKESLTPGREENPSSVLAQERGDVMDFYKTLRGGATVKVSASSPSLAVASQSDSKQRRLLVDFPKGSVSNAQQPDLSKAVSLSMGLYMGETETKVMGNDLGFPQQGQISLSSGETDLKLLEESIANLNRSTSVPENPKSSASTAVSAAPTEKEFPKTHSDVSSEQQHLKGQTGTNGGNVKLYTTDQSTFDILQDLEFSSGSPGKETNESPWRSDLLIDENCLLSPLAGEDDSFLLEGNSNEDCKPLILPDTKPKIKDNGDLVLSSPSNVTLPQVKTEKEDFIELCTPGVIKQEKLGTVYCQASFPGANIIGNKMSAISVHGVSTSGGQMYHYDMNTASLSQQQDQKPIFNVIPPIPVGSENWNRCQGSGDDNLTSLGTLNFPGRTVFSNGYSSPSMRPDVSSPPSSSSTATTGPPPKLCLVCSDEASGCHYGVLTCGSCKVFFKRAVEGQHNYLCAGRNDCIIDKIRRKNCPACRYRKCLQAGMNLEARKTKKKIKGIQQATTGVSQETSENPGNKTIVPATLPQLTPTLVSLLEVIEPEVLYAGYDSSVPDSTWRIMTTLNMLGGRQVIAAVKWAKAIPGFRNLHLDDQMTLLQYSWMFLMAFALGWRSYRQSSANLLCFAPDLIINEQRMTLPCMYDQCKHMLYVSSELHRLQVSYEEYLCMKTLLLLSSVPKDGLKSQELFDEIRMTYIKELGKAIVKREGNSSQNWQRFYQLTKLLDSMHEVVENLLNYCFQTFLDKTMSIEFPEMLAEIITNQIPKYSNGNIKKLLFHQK

This experiment addresses Glucocorticoid receptor (Homo sapiens) (UniProt P04150). In words: GR-EFC Redistribution (AID 451). The settings on record: CHO-K1 GR-EFC translocation, beta-gal luminescence, 2 h. An excerpt:
NIH Molecular Libraries Screening Centers Network [MLSCN]
NIH Chemical Genomics Center [NCGC]
The glucocorticoid receptor (GR) is a cytoplasmic receptor that belongs to the nuclear receptor family of ligand-dependent transcription factors. Upon glucocorticoid binding to its receptor, the glucocorticoid-GR complex translocates into the nucleus, where it binds as a dimer to specific DNA sequences (glucocorticoid response elements), enhancing or suppressing transcription of a wide variety of glucocorticoid-responsive genes. In addition to their important roles in normal physiology and metabolism, glucocorticoids are administered exogenously as treatments for a wide variety of allergic, autoimmune, and neoplastic conditions. Identification of compounds that modulate aspects of GR signalling would be useful in dissecting glucocorticoid response pathways as well as developing GR modulators with more targeted clinical effects.
Traditionally, GR modulators have been identified using receptor binding or direct transactivation assays. However, assays for glucocorticoid-dependent nuclear translocation can also be used to screen for compounds affecting GR signaling.
Immunocytochemical staining has been used to assay for GR translocation, but is not suitable for high throughout screening due to the multiple reagent addition and wash steps required. Recently, a novel cell-based GR assay in Enzyme Fragment Complementation (EFC) format was developed by DiscoveRx (Fremont, CA). The assay uses EFC of b-galactosidase (b-gal) as an indicator of GR-translocation in engineered CHO-K1 biosensor cells. The enzyme acceptor (EA) fragment of b-gal resides in the nucleus , as designed through the use of a proprietary set of sequence additions and modifications. The small peptide enzyme donor (ED) fragment of b-gal is fused directly to the C-terminus of GR, and is localized in the cytoplasm is the absence of receptor signaling. Upon binding to a GR ligand, the complex translocates to the nucleus, where intact enzyme activity is restored by complementation and b-gal activity is detected. We optimized this GR-EFC assay in homogenous 1536-well plate assay format for high throughput screening.
NCGC Assay Protocol Summary:
CHO-K1 cells stably expressing NLS-enzyme acceptor fragment (EA) of b-gal and GR-enzyme donor (ED) fragment of b-gal were maintained in F12 medium (Invitrogen, Carlsbad, CA) at 37 Celsius degrees under a humidified atmosphere containing 5% CO2 and 95% air. The medium contained 10% FBS, 2 mM L-glutamine, 50 U/ml penicillin 50 ug/ml streptomycin, and 250 ug/ml hygromycin and 500 ug/ml G418 (Invitrogen).
GR-translocation was measured beta-gal enzyme activity using the PathHunter Detection Kit containing cell membrane permeablizing reagent and beta-gal substrate (DiscoveRx, Fremont, CA). All compounds were screened as titrations from 0.6 nM to 46 uM final concentration. The assay was performed in 1536-well format as follows:
5 uL cell suspension (1,000 cells)/well
Incubation at 37 Celsius degrees for two hours
1.25 uL 1X detection buffer from the kit supplied by DiscoveRx
Incubation at room temperature for one hour
Read plate in luminescence mode in ViewLux plate reader (PerkinElmer)
Keywords: NIH Roadmap, MLSCN, MLI, MLSMR, GR-EFC, GREFC, qHTS, NCGC
As for `COc1ccc(Nc2ncc3nc(-c4cccs4)c(=O)n(Cc4cccc(OC)c4)c3n2)cc1`, the Potency is greater than 46 µM.
In the case of `CS(=O)(=O)Nc1cccc(-c2cc(Nc3ccccc3)ncn2)c1`, the Potency is greater than 46 µM.
The same measure for `COc1ccc(C(=O)N2CCC[C@@]3(CCN(c4ccncc4)C3)C2)cc1`: greater than 46 µM; for `CN(C)[C@@H]1C(=O)C(C(N)=O)=C(O)[C@]2(O)C(=O)C3=C(O)c4c(O)ccc(Cl)c4[C@H](O)[C@H]3C[C@@H]12`: > 46 µM and > 20.6 µM; for `COCC(=O)N1CCC2(CCCN(c3ccccn3)C2)CC1`: greater than 46 µM.
As to `CN(C)Cc1ccccc1-c1nccc(N(C)Cc2ccco2)n1`, the Potency was greater than 46 µM.
Under `CN=C1N[C@H](c2ccccc2)N(c2ccccc2)S1` stands greater than 46 µM.
The same measure for `Fc1ccc(Nc2nc(-c3ccoc3)nc3ccccc23)cc1`: greater than 46 µM; for `N#Cc1ccc(CN2CCCC3(CCN(C(=O)c4ccncc4)CC3)C2)cc1`: greater than 46 µM; for `CO[C@]1(NC(=O)CSCC#N)C(=O)N2C(C(=O)O)=C(CSc3nnnn3C)CS[C@H]21`: > 46 µM and > 20.6 µM.
Take `COc1ccccc1CN1CCC2(CC1)CCN(C(=O)c1ccco1)CC2`: the Potency is greater than 46 µM.
Take `O=c1c(-c2cccs2)nc2cnc(Oc3cccc(Cl)c3)nc2n1C1CC1`: the Potency is greater than 46 µM.
`Cn1cc(-c2nc3cnc(N4CCOCC4)nc3n(CCC#N)c2=O)c2ccccc21`: the Potency was greater than 46 µM.
Consider `COCCn1c(=O)cnc2cnc(N3CCOCC3)nc21`, for which the Potency was greater than 46 µM.
With `c1cn(-c2cc(-c3ccc4c(c3)OCO4)ncn2)cn1`, the Potency is greater than 46 µM.
With `CCNc1ncc2nc(-c3cccs3)c(=O)n(C[C@H]3CCCO3)c2n1`, the Potency was greater than 46 µM.
For `Cc1nc2cnc(N3CCNCC3)nc2n(C2CC2)c1=O`, the Potency is greater than 46 µM.
Regarding `COc1cccc(-c2nc(Nc3ccncc3)c3ccccc3n2)c1`, the Potency was greater than 46 µM.
With `COc1ccccc1-c1cncnc1NCc1cnc(C)cn1`, the Potency is greater than 46 µM.
Under `Cn1c(=O)c(-c2ccc(F)cc2)nc2cncnc21` stands greater than 46 µM.
Consider `CC(=O)N1CCC2(CC1)CN(c1cccc(-c3ccccc3)c1)C2`, for which the Potency was greater than 46 µM.
The same measure for `O=C(c1ccco1)N1CCC2(CCCN(Cc3ccccc3)C2)CC1`: greater than 46 µM; for `Cc1cnc(CNc2cc(-c3cccc(C#N)c3)ncn2)cn1`: greater than 46 µM.
The same measure for `COc1cccc(Cn2c(=O)c(CCc3ccccc3)nc3cnc(N4CCOCC4)nc32)c1`: greater than 46 µM; for `COc1ccc2[nH]cc(CCNc3cc(-c4c(C)noc4C)ncn3)c2c1`: greater than 46 µM.
The same measure for `N#CCCn1c(=O)cnc2cnc(Oc3cccc(Cl)c3)nc21`: greater than 46 µM; for `CS(=O)(=O)N1CCC2(CC1)CN(c1ccccc1)C2`: greater than 46 µM; for `O=C(c1ccco1)N1CCC2(CCCN(c3ccccn3)C2)CC1`: greater than 46 µM.
As to `COc1ccccc1CNc1nc(-c2cccc(C#N)c2)nc2ccccc12`, the Potency was greater than 46 µM.
The same measure for `COc1ncc2nc(-c3cn(C)c4ccccc34)c(=O)n(Cc3ccc(F)cc3)c2n1`: greater than 46 µM; for `O=C(Oc1ccccc1)N1CCC[C@@]2(CCN(c3ccncc3)C2)C1`: greater than 46 µM.
Under `CS(=O)(=O)N1CCC[C@@]2(CCN(c3ncccn3)C2)C1` stands greater than 46 µM.
Take `O=S(=O)(c1ccccc1)N1CCC2(CC1)CN(Cc1nccs1)C2`: the Potency is greater than 46 µM.
For `COc1ccc(-n2c(=O)c(C)nc3cnc(N(C)C)nc32)cc1`, the Potency was greater than 46 µM.
`FC(F)(F)c1ccccc1-c1ccc2ncnc(NCc3cccs3)c2c1`: the Potency is greater than 46 µM.
Consider `O=C(Nc1cccc(F)c1)N1CC2(CCN(C(=O)c3ccncc3)CC2)C1`, for which the Potency is greater than 46 µM.
Under `COc1cccc(Nc2ncc3nc(-c4cc(F)cc(F)c4)c(=O)n(C4CC4)c3n2)c1` stands greater than 46 µM; under `O=c1c(-c2cccc(F)c2)nc2cncnc2n1-c1ccccc1`, greater than 46 µM; under `c1ccc(CNc2ccnc(-c3ccc4c(c3)OCO4)n2)cc1`, greater than 46 µM.
Turning to `CS(=O)(=O)N1CCC2(CC1)CN(c1ccccn1)C2`, the Potency is greater than 46 µM.

Values taken from PubChem BioAssay (NCATS).
